Experimental data from the supplement of paper PMC11417369.
± gives the standard deviation of the averaged measurements. Over roughly 25,000 sequences, “ln(normalized median fluorescence intensity)” has its median near 7.9; the highest 2% begin near 11. The sample as a whole holds a higher share of the highest values than the screen did.

The sequences below were run on PfAP2-I AP2 domain 3 (GST-tagged) (assay: gcPBM binding intensity (ln(normalized median fluorescence intensity)); higher = stronger DNA binding).
Procedure, shortened: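 The binding buffer was 1× PBS containing 1% milk, 0.2 mg/ml BSA, 0.5% salmon testes DNA and 0.03% Triton X-100. In it, GST-tagged P. falciparum DNA-binding domains expressed in E. coli were applied for 1 h to an Agilent 4 × 180k array of primer-extended double-stranded 36-bp intergenic genomic probes plus negative controls. Binding intensity, read with Alexa488 anti-GST antibody and a 488 nm scan, is the highest Masliner-normalised natural-log median intensity across replicate spots of either probe orientation.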

Sequence	gcPBM binding intensity (ln)
TATGTGTGACAAAATTGTACGGTCTCTTTATTTTGT [XGTACX_site2679]	7.72 ± 0.54
GACATATATATAAAATGTACATATATATTTACATAT [XGTACX_site7822]	7.75 ± 0.33
ATACCTATTTGATGAGTGCATTATCCAATATATGTA	11.3 ± 0.65
TATTATAATATTTATACACACATAATTTTGATAAAT [CACACA_site583]	7.68 ± 0.4
CATGACATATCCTGTAGTACAACGTATATATAAGAT [XGTACX_site2577]	7.8 ± 0.61
AAAATAAAATTAGTTGCATGCAACTTAAACAGAAAT [TGCATGCA_site860]	8.14 ± 0.63
TATGTTTTTGAATGAGTGCATTAAAATAAAACATTT	11.3 ± 0.61
ATTTCCTTTTGTTTCAGTACATAATTTTTTTTTTTT [XGTACX_site4842]	7.88 ± 0.62
TCCTTATAAATATATATATAATATATATATATATAT [CACACA_negctrl_site293]	8.86 ± 0.2
TTTCACATATATATGGTGCATATTTTATGTGTAAAT [GTGCAC_site9937]	9.95 ± 0.52
AATTTTTTTTTCTTTTGTACGTAAATATGTGTAGGC [XGTACX_site215]	8.33 ± 0.26
TCTTTTTTTTTTATTTGTACTTATTTTTTTCAAAAA [XGTACX_site3403]	8.24 ± 0.51
TAAATTTTAATATGCACACAAAATGTTATATTAAAA [CACACA_site4366]	9.13 ± 0.35
TATAATATTTGGTGCACACAAATTAACAACTGTTTA [CACACA_site3742]	11.1 ± 0.39
ACAAGACAGATATATACACACATACATACATACATA [CACACA_site7472]	8.12 ± 0.64
AAAAATTAACAAAAGGTGCAATTTATTTATTAACGG	10.3 ± 0.5
TATTATATTGTTCATTTACACTTTCATTTTAAAAAA [CACACA_negctrl_site260]	8.05 ± 0.54
TAAATTATTATCCCCTCACACACAAAAATAAAAAGA [CACACA_site2886]	8.56 ± 0.25
TAATTATTCTATTAAGTGCATATATTTTTAAAAAGA	9.89 ± 0.3
TGAAAAATATAAGGTTGTACTTACATCGGGAATAAT [XGTACX_site4701]	8.05 ± 0.55
TATAAAAATAAGCACACACACAAATATATATTTATT [CACACA_site922]	8.12 ± 0.25
TAATAAAAAAAGTGCACACACATAATATTTATATAT [CACACA_site7548]	9.7 ± 0.18
TATTAAATATATATTACATGCAAAAAAAAAAAACAA [TGCATGCA_site705]	7.97 ± 0.52
AGATATTATAATTAATGTACAAAAAGAAAAAATAGA [XGTACX_site8964]	7.86 ± 0.64

Sequence	gcPBM binding intensity (ln)
TAATATATAACGTGCACACACACATTTACGTATGAA [CACACA_site1832]	10.86 ± 0.064
ATTTCTCAATCGTAATGTACAAAAAAAAGGGAAAAG [XGTACX_site2781]	7.9 ± 0.58
ATAAAGGAATTTTATACACACAACATATATATATAT [CACACA_site2861]	9.45 ± 0.6
TTTTATATTTTATGCACACTTATAAGAAATATGTAC [CACACA_site3040]	10.5 ± 0.52
TTTCTTTCTTTCTTTTTTTAAATATTTTTTAAAAAT [TGCATGCA_negctrl_site206]	7.98 ± 0.62
ATAACAAAAAAAAAGGTGCTACAAAATGAATAAAAA [GTGCAC_site9659]	9.12 ± 0.3
AAATAAAAAGGGTGCACACAAAAATATATATATATA [CACACA_site1728]	11 ± 0.84
AAAAATGAATTATTTTGTACATATATATATATATAT [XGTACX_site3410]	9.48 ± 0.54
TAGGGATTATACCACACACACATACACATAAATATA [CACACA_site3178]	7.86 ± 0.32
ATATAATTAAAAACATGTACATATATATATATATAT [XGTACX_site2882]	9.27 ± 0.2
ATAAAGAATATAAATACACACTTAAATATATATTAT [CACACA_site6071]	7.64 ± 0.44
GTTTTATAAAAAGGCGCACACATATACATAAATATA [CACACA_site1864]	8.47 ± 0.37
AATATTTTATATGTAGTGCATTACTATAGGATTTAT [GTGCAC_site9424]	11.4 ± 0.74
CATATAAAAATGTGCACACACACACCGATATATATT [CACACA_site4940]	9.59 ± 0.17
TAAAATTTGTACATAGTGCAATTTTTTTTTTTTTTT	9.81 ± 0.099
TTTCAATTTATCAGTGTGCACAAAAATAAAATAAAA	10.88 ± 0.028
TATACTGTCAATTCTACACACCATAGGGGGAGCATA [CACACA_site1875]	9.22
TGTAGAAATGGGTGCACACACATATAAAATCTATAT [CACACA_site7224]	10.4 ± 0.59
AAATTAAAGATAAAAGTGCAAAATTATAAATTTATT	9.64 ± 0.071
TATAATATGACAAGAAGTACATATATTTACATATAT [XGTACX_site1571]	7.54 ± 0.29
ATTATGTACAAAATGGTGCAATATTATACATATATA [GTGCAC_site9468]	11.1 ± 0.49
AATATAAAAATGCACACACACAAAAAAAAAAAAAAA [CACACA_site6546]	9.03 ± 0.16
TTGTATACATAAAATGGTACAGAATATATAATTCTA [XGTACX_site7236]	7.45 ± 0.61
ATATATATATATTTCGCACACATAATCTTATTAAAT [CACACA_site2579]	9.22 ± 0.31

Sequence	gcPBM binding intensity (ln)
ATTTTTTTTTTTTTTTTGGGGGGGTATACTTTTAAA [CACACA_negctrl_site1020]	11.6 ± 0.4
AGACCTTTAATTTGTGTGCACATAATTAGTGTACAT [GTGCAC_site9434]	9.96 ± 0.16
TACATCATCTATAAGGTGCATTTTAGTTCTATTAAA	10.3 ± 0.58
CAATATATTATATGGGTGCAAACCACATATAAATAA	10.1 ± 0.33
AAAATTTATAGTATGGTGCATAAAAATATATATATA	11.4 ± 0.23
TCTATAAAGTTCCATACATGCGCCATCATTTATATT [TGCATGCA_site195]	7.97 ± 0.79
TTAAAGCACCCATGCACACACACAAAGGAAAAGAAA [CACACA_site233]	11.1 ± 0.93
TTATATATATATATATATATATATATATATATAAAT [GTGCAC_negctrl_site126]	8.41 ± 0.23
ACATATATTGTACATACACACCTATATAAATATCCT [CACACA_site7503]	8.24 ± 0.54
TTTCTGTGTTTTGGTTGTACACACGCTACATTATAT [XGTACX_site5669]	8.53 ± 0.67
TATACATATGTATGCACACATACATACACATAGAAT [CACACA_site3480]	8.8 ± 0.13
AAATAAATTTGACCAGTGCAATAACTTTGTATACCT [GTGCAC_site9446]	11.2 ± 0.64
GTATTTAGATGATTAACACACATATGTGTATTAATA [CACACA_site6733]	7.92 ± 0.41
TATATAATATATATAGTGCATAAGTTCAAAAGAATA [GTGCAC_site9805]	9.95 ± 0.16
TATTTTTTTTGTTAGGTGCATTTACATTTATTTTTA	10.8 ± 0.61
TTAAAATCTTGAAAAGTGCATTATCATTTTGTAACG [GTGCAC_site9447]	11.4 ± 0.73
AATAAAAAAAAATGCACACATATATATATATATATA [CACACA_site2421]	9.67 ± 0.52
TTATTTTATTTTTTTGTGCACATATATATTTATAAA [GTGCAC_site9615]	10.86 ± 0.028
AAAAAAAATATACATACATGCATACATAAGTTTCTA [TGCATGCA_site998]	7.55 ± 0.73
ATGAATAAATGAACATGTACATATATATATATATTA [XGTACX_site5005]	7.76 ± 0.47
TAGGAAAAAAATACAGTGCAATTTTTATATAAATAA [GTGCAC_site9979]	8.62 ± 0.5
AGACATAAGATAATTACACACAATACATCCCTATAT [CACACA_site2227]	7.76 ± 0.57
TTAATTATGGACAGGGTGCACATGAATAATAATACC	11 ± 0.18
ATATATTTTTATATAGTGCAAGTAATAAAAAGGAAT	10.04 ± 0.099

Sequence	gcPBM binding intensity (ln)
TTTTTTTTTTTTTTGGTGCACATAGAAATTCTAAAA [GTGCAC_site9809]	10.9 ± 0.6
AGTGCATAATATTTATGTACGTATCACATATATTTT [XGTACX_site5166]	11.3 ± 0.83
AGAGATACATAAAAAAGTACATATAAAATTTAGGAA [XGTACX_site7201]	7.96 ± 0.19
TAATAACTACAAAAAAAAAAGAAAAATAGAAAAAGG [CACACA_negctrl_site1102]	7.75 ± 0.67
TCACCATATAAACGTGCACACTACAAAAATATATAA [CACACA_site5413]	11 ± 0.24
TATATATTAATATTTACACACATGCGCACCCATAAA [CACACA_site2410]	9.86 ± 0.57
ATATATATATAGTACGCACACATAGTTGTACATTAA [CACACA_site2787]	9.21 ± 0.13
TATTTTTATAAGAGCATGCACTGTTTAAAATGGTAT	8.37 ± 0.45
AAGAAAGACATTACGTGTACCAAACAACCTACCAAC [XGTACX_site4219]	8.22 ± 0.25
TTTGTTCATATTATTGTGCACTTAAACGTAACAAAA [GTGCAC_site9505]	11.3 ± 0.39
TCTTTCCTTATTAAAACACACAAATACATTATTTAA [CACACA_site2147]	7.84 ± 0.46
ATAAACATCTAGTGCTGTACACAATTTGATTTTTTT [XGTACX_site3110]	8.9 ± 0.31
AAAAAATTTTGAAATTGTACATATATAAAAAATATA [XGTACX_site2629]	7.59 ± 0.29
CTATTATAATATTTTACACACCATGTAAAATATATA [CACACA_site3206]	7.75 ± 0.39
GAAATGTATAAATCCATACACACATAAATTTTAATA [CACACA_site2364]	7.58 ± 0.4
ATATTTATTTGTTAGTGTACATACATATATATATAT [XGTACX_site1347]	9.47 ± 0.4
ATATATTTTTTAAACACACACATAAATATTTGTGTA [CACACA_site2879]	7.84 ± 0.49
AATATTGCACCATTTTGTACATAATATATTCAAATA [XGTACX_site475]	11.7 ± 0.74
ATATTATAATTGAAGGTGCAAAATGTAATATAGATA [GTGCAC_site9661]	10.9 ± 0.49
TTCATAATAAAAAGGTGTACATATATATATATATAT [XGTACX_site2829]	9.71 ± 0.2
GTGGTTATATATTAAGTGCATATTATAATTTTAAAC	9.56 ± 0.14
TCACTTTTATAATATAATATTCTATATCTTATTTTT [GTGCAC_negctrl_site717]	7.47 ± 0.47
ATACAGTTGCATATGGTGCACGAATAATACACCTAT	11 ± 0.25
ATATGCACTTTTTGCACACGTATGAATAACAAAATA [CACACA_site1810]	10 ± 0.25
